Article PMC4336329 (PLoS ONE, 2015)
The campaign covered roughly 310,000 compounds. About 14,000 (4.5%) showed an effect of 50% or more. The effect is printed as a negative number. What follows is part of a selection rich in strong results, with near analogues and random picks from the rest.

target: human ether-à-go-go-related gene (hERG) potassium channel (human, UniProt Q12809); experiment: primary screen, population patch clamp on CHO cells stably expressing hERG; higher = less effect of the substance
Sequence (Q12809 whole entry, looked up): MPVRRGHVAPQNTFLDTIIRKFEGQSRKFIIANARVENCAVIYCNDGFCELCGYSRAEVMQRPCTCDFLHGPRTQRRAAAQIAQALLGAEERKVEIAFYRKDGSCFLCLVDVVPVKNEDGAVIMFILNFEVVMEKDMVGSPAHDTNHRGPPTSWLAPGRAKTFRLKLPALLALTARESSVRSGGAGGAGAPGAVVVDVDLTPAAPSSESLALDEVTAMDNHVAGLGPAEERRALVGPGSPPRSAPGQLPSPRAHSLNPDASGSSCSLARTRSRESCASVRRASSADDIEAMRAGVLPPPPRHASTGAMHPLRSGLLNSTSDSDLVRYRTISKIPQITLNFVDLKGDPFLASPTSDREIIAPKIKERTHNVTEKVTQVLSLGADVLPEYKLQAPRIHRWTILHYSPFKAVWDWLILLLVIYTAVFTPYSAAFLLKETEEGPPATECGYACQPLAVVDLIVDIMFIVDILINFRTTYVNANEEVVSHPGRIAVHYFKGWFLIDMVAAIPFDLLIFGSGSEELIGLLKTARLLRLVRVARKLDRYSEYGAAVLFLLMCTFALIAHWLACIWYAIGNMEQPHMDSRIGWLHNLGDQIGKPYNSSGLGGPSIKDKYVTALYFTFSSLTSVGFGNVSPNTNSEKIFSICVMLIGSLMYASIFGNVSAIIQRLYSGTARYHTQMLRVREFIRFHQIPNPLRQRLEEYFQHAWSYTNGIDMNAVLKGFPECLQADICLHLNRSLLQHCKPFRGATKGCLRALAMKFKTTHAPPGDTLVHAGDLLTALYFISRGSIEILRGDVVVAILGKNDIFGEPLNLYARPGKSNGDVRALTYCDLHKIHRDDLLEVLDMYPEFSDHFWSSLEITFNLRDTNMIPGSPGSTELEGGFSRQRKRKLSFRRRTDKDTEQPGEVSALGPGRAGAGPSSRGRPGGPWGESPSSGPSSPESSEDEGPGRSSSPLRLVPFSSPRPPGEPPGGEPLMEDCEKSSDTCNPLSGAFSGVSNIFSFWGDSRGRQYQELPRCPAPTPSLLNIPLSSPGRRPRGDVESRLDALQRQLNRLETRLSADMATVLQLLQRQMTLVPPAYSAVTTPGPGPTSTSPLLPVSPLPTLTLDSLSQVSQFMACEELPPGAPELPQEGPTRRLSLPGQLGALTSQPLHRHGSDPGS
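Note: peak tail current of the secondary pulse compared with the same well before compound.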

| Compound | hERG current change (%, negative = inhibition) at 10uM [%] |
| --- | --- |
| O=C(CCCc1ccccc1)Nc1ccnn1C1CCN(Cc2ccc(CO)o2)CC1 | -10.5 |
| Cc1oc2cc(Br)c(O)c(Br)c2c1-c1ccccc1 | -13.5 |
| Cc1ccc2[nH]c(=O)c(CN(CCN3CCOCC3)C(=O)Nc3ccc(F)cc3)cc2c1 | -37 |
| COc1cc(Nc2cc(C)nc3ncnn23)cc(OC)c1 | -8.29 |
| O=C(Cn1c(CO)nc2ccccc21)NCCc1ccccc1 | -3.08 |
| Cc1sc2ncnc(Oc3ccc(-n4ccnc4)cc3)c2c1C | -68.4 |
| COc1ccc2cc(N=Cc3nc(-c4ccc(C)cc4)oc3O)cnc2c1 | 1.84 |
| COc1cccc(/C=N/NC(=O)Cn2nc(C)c([N+](=O)[O-])c2C)c1O | -13.1 |
| CC(C)(c1ccccc1)c1ccc(OCC(O)CNC2CCN(Cc3ccccc3)CC2)cc1.O=C(O)C(=O)O (centres unmarked) | -72.8 |
| c1ccc(CN2CCN(c3nc4ccccc4c4ccccc34)CC2)cc1 | -3.19 |
| O=C(Nc1ccccc1N1CCOCC1)c1ccc(Br)o1 | 1.26 |
| c1ccc2c(c1)CC(CN1CCNCC1)O2 (centres unmarked) | -52.3 |
| CNc1c([N+](=O)[O-])cnn1-c1ccccn1 | -15.5 |
| Cc1ccc(Nc2nc(=O)[nH]nc2C)cc1 | -9.45 |
| CCOc1c(Cl)cc(/C=C/C(=O)N(CC)CC(=O)NCc2cccs2)cc1OC | -55.4 |
| C=CCSc1nnc(NC(=O)c2cccc(S(=O)(=O)N3CCOCC3)c2)s1 | -11.1 |
| CCC(=O)N1CCN(c2ccc(Cl)cc2NC(=O)c2ccc(N3CCCC3)c([N+](=O)[O-])c2)CC1 | -6.9 |
| O=C(c1ccc(F)cc1)N1CCC2(CC1)OCCO2 | 19 |
| OCc1nc2ccccc2n1CCCOc1ccc(Br)cc1 | -36.8 |
| Cc1ccccc1NC(=O)Cn1nnc2ccccc21 | -12 |
| CCN(CC)CCCN(C(=O)c1ccccc1C)c1nc(-c2ccc(OC)cc2)cs1 | -55.5 |
| CC1CCCC(C)N1CCCNC(=O)C(=O)Nc1ccc2nc3n(c(=O)c2c1)CCCCC3 (centres unmarked) | 16.8 |
| COCCNc1c(-c2ccc(OC)cc2)nc2ccc(Cl)cn12 | -39.5 |

| Compound | hERG current change (%, negative = inhibition) at 10uM [%] |
| --- | --- |
| CCOc1ccc(OCC)c(S(=O)(=O)N2CCCCC2C)c1 (centres unmarked) | -52.2 |
| CC(=O)Nc1cccc(C(=O)OCCCOc2ccc(F)cc2)c1 | 18.8 |
| Cc1ccc(C(=O)Nc2ccc(S(=O)(=O)N3CCN(C)CC3)cc2)o1 | 5.28 |
| O=C(CCN1C(=O)/C(=C/c2ccccc2F)SC1=S)NCCCn1ccnc1 | -38.1 |
| O=c1cc(-c2ccccc2Cl)oc2ccc([N+](=O)[O-])c(O)c12 | 9.93 |
| O=C(NCCCn1ccnc1)c1ccc(Cl)c(Cl)c1 | -17.3 |
| CCn1c(-c2ccc(N)cc2)nc2ccccc21 | 4.21 |
| CCN1CCN(c2c(C=O)c(Cl)nc3ccc(OC)cc23)CC1 | -54.5 |
| CCc1ccc(NC(=O)C(=O)NCCN2CCN(C(=O)c3ccco3)CC2)cc1 | -67 |
| COc1ccc([C@@H]2C[C@@H](c3ccccc3)Oc3c(C)ccc(C(C)C)c32)cc1 | 13.3 |
| Cc1cc(S(=O)(=O)N2CCN(c3ccccc3C)CC2)ccc1F | 1.78 |
| Cc1ccc(/C=C2\OC(=O)c3ccccc32)cc1 | 14.9 |
| CC1CCCN(CCS(=O)(=O)c2ccccc2)C1 (centres unmarked) | 3.59 |
| Cc1ccccc1NC(=O)Cc1nnc(N)s1 | 11.3 |
| C=CCSc1nnc(NC(=O)CSc2nc3ccccc3[nH]2)s1 | 9.74 |
| CC(=O)N1N=C(c2cccc([N+](=O)[O-])c2)OC1(C)CC(=O)Nc1ccccc1 (centres unmarked) | -12 |
| Nc1c(C(=O)NCCN2CCOCC2)c2nc3ccccc3nc2n1-c1ccccc1 | -52 |
| CCn1cc(C(=O)O)c(=O)c2cnc(N3CCN(C(=S)Nc4ccccc4)CC3)nc21 | 2.24 |
| CC1CC(OCC(O)CN2CCCCC2C)CC(C)(C)C1.Cl (centres unmarked) | -25.8 |
| COc1ccc(CC2(CO)CCN(Cc3cnn(C)c3C)CC2)cc1 | -21.6 |
| Cc1cc2cccc(C)c2nc1SCC(=O)NNC(=O)c1ccco1 | 3.66 |
| CCCC(=O)N1CCN(c2nc3ccc(CC)cc3s2)CC1 | -23.4 |
| c1ccc(CN2CCC(N3CCN(Cc4ccc5c(c4)OCO5)CC3)CC2)cc1 | -39.8 |

| Compound | hERG current change (%, negative = inhibition) at 10uM [%] |
| --- | --- |
| Cc1nn(-c2ccccc2)c(N)c1-c1ccccc1 | 5.13 |
| Cn1c(=O)c2c(ncn2CC(O)CNc2ccc(F)cc2)n(C)c1=O (centres unmarked) | 1.35 |
| COc1ccc(CC2(CO)CCN(S(=O)(=O)c3cccc4cccnc34)CC2)cc1 | -5.13 |
| COc1ccc2c(C)c(CCC(=O)NC3CC3)c(=O)oc2c1C | 14.4 |
| COC(=O)c1ccc2c(=O)n(CCN3CCOCC3)c(SCC(=O)NCc3ccccc3)nc2c1 | -46.1 |
| Cc1cccc(OCCc2nnc(N)s2)c1C | 15.2 |
| C=C(C)Cn1c(SCCCO)nc2c1c(=O)[nH]c(=O)n2C | -4.83 |
| COc1cccc(/C=N/NC(=O)CN2CC(c3ccccc3)CC2=O)c1O (centres unmarked) | -9.13 |
| CCN(Cc1ccccc1)C(=O)CN1C(=O)NC(CC)(c2ccc(F)cc2)C1=O (centres unmarked) | -7.55 |
| CN1C(C(=O)NCCc2cccs2)CC2Cn3c(nc4ccccc43)C21 (centres unmarked) | -27.3 |
| COCCN1C(=O)N[C@@H](c2ccccc2)[C@@H](C(=O)OC)[C@H]1C | 2.28 |
| COc1cc(S(=O)(=O)N2CCN(C(=O)c3ccco3)CC2)c(OC)cc1C | 6.03 |
| CN=C1CN(O)C(c2ccccc2)=c2cc(Cl)ccc2=N1 | 18.6 |
| O=C(CCCN1C(=O)/C(=C/c2cccc(Br)c2)SC1=S)NCCCN1CCOCC1 | -18.1 |
| CCOC(=O)CN1C(=O)/C(=C/c2ccc(Cl)cc2)Oc2ccccc21 | 2.31 |
| NC(=O)Cc1nc2scc(-c3ccccc3)c2c(=O)[nH]1 | 37.9 |
| Nc1ccccc1C(=O)NCCCN1CCN(c2cccc(Cl)c2)CC1 | -71.4 |
| CCN(CC)CC(=O)Nc1ccc(Oc2ccc(NC(=O)CN(CC)CC)cc2)cc1 | 17.1 |
| O=P(c1ccccc1)(c1ccccc1)C(c1ccco1)N1CCOCC1 (centres unmarked) | 9.93 |
| CCN(CC)c1cc(Oc2ccccc2)ncn1 | -9.54 |
| O=C(Nc1ccc2c(c1)OCCO2)c1ccc(S(=O)(=O)N2CCCCC2)cc1 | 4.38 |
| Br.Cc1ccccc1Cn1c(=N)n(CC(=O)c2ccco2)c2ccccc21 | -65 |
| Cc1ccc2c(c1)N(C(=O)CCC(=O)NCCCN1CCN(C)CC1)CCO2 | -5.06 |

| Compound | hERG current change (%, negative = inhibition) at 10uM [%] |
| --- | --- |
| CCc1nnc(NC(=O)c2cc(C)oc2C)s1 | -10 |
| COc1ccccc1NCC(O)COc1ccc(C(C)(C)C)cc1.O=C(O)C(=O)O (centres unmarked) | 6.79 |
| Cc1cccc(C)c1NC(=O)CSc1nnc(CCCCCNC(=O)OC(C)(C)C)o1 | -17.8 |
| O=C(Nc1nnc(SCC(=O)N2CCOCC2)s1)C1CC(=O)N(c2ccc(F)cc2)C1 (centres unmarked) | 15 |
| O=C(N/N=C(\c1ccccc1)c1cccnc1)c1cc(O)ccc1O | 16.4 |
| COc1ccc(N(C)C(=O)c2cnc(N3CCN(c4ncccn4)CC3)c3ccccc23)cc1 | -11.8 |
| CCn1cc(CN2CCC(C(=O)Nc3ccc(Oc4ccccc4F)cc3)CC2)c(C)n1 | -72.9 |
| CC1CCN(CCn2c(=S)[nH]c3ccccc3c2=O)CC1 | -32.6 |
| CCN(CC)CCNCC(=O)Nc1ccc(Oc2ccccc2)cc1 | -70.5 |
| CCCNC(=O)C(Cc1ccc(C(F)(F)F)cc1)NC(=O)c1ccc2ccccc2n1 (centres unmarked) | 14 |
| CNC(=O)c1ccc(NC(=O)CC2SC(N3CCCC3)=NC2=O)cc1 (centres unmarked) | -4.89 |
| Cc1ccc(C2N(c3nccs3)C(=O)C3CCCN32)cc1 (centres unmarked) | -4.54 |
| CCOC(=O)C(C(=O)OCC)N(C#N)c1nc(OC)nc(N(C)C)n1 | -4.52 |
| COCCNC(=S)N/N=C1\CC(C)CC(C)(C)C1 (centres unmarked) | 6.32 |
| Cc1ccc(-n2ncc3c2CC(C)(C)CC3NC(=O)CCc2cccnc2)cc1 (centres unmarked) | -63.9 |
| O=C(OC(C(=O)NCc1ccc2c(c1)OCO2)c1ccccc1F)c1ccco1 (centres unmarked) | -31.1 |
| CSc1cccc(NC(=S)N(CCCN2CCCC2)Cc2cccs2)c1 | -63.7 |
| CCOC(=O)C1=C(O)C(=O)N(c2ccccc2)C1c1cccc([N+](=O)[O-])c1 (centres unmarked) | -26.7 |
| Cc1ccc2[nH]c(=O)c(CN(CCCN(C)C)C(=O)Nc3ccc(F)cc3)cc2c1 | -70.7 |
| Cc1ccc(C2(c3ccccc3)NC(=O)N(CC(=O)N(C)C3CCS(=O)(=O)C3)C2=O)cc1C (centres unmarked) | -22 |
